Source: PubChem BioAssay
FLuc modulator: qHTS profiling assay for firefly luciferase inhibitor/activator using purifed enzyme and Km concentrations of substrates (counterscreen for miR-21 project) | Luciferin 4-monooxygenase (Photinus pyralis), P08659 | purified FLuc, Km substrates, luminescence inhibition | Potency, µM (titrated, usually from 57.5 µM), usual class: inhibitors | 6.9% of 360,000 active; further: nearly all actives have a fitted effect of over 55% in size
Target sequence (P08659 whole entry, looked up): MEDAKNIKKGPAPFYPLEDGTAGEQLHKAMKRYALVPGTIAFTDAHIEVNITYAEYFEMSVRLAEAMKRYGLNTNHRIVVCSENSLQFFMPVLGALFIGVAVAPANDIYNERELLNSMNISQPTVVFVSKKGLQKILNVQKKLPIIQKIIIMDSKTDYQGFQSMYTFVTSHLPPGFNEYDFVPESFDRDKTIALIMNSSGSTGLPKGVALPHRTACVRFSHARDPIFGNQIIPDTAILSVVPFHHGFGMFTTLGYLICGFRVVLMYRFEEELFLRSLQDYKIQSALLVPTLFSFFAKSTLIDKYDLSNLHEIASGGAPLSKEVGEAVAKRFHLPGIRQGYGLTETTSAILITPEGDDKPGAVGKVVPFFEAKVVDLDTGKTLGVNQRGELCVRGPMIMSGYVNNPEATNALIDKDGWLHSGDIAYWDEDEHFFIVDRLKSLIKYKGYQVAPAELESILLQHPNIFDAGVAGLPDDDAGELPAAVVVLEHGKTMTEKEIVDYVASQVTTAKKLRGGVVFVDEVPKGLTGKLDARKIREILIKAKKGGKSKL
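Biochemical qHTS of compounds, final roughly 60 µM downward over six points, against 10 nM purified firefly luciferase using Km concentrations of substrates (10 uM D-luciferin, 10 uM ATP) in Tris acetate pH 7.5 buffer; luminescence output.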
SMN2 splice up: qHTS Assay for Enhancers of SMN2 Splice Variant Expression; HEK293 SMN2-luciferase splicing reporter, luminescence, 30-36 h; 2.8% of 210,000 active; AID 1458, 2008; Potency, µM (highest dose often 46.1 µM), most hits filed as activators; further: nearly all actives have a fitted effect of over 55% in size
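qHTS luciferase splicing reporter: luminescence rises when SMN2 exon 7 is included in transfected HEK293 cells. Compound exposure lasted 30-36 h at 37C, with 4.5 mM final sodium butyrate as control, followed by a ONE-Glo read.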
ELG1 genotox: qHTS screen for small molecules that induce genotoxicity in human embryonic kidney (HEK293T) cells expressing luciferase-tagged ELG1; AID 504466, 2011; Potency, µM (titrated, usually from 46 µM), hits mostly activators; HEK293T ELG1-luciferase reporter, luminescence, 16 h; 1.3% of 330,000 active; further: nearly all actives have a fitted effect of over 60% in size
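Genotoxicity was scored as increased ELG1-luciferase reporter signal, measured by ONE-Glo luminescence (30 min, room temperature). Compound or vehicle exposure of the HEK293T reporter cells lasted 16 hr at 37°C.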
ELG1 DNA repair: qHTS screen for small molecules that inhibit ELG1-dependent DNA repair in human embryonic kidney (HEK293T) cells expressing luciferase-tagged ELG1. AID 504467, 2011. Potency, µM (top dose mostly 46.1 µM), usual class: inhibitors. 2.3% of 330,000 active. HEK293T ELG1-luciferase reporter, luminescence, 16 h; DNA damage induced by 5-fluorouridine; further: nearly all actives have a fitted effect of over 55% in size
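Step one: seed 2,000 cells per well. Step two: pin-transfer compound or DMSO alongside 5-fluorouridine. Step three: incubate 16 hr, 37 °C, 5% CO2. Step four: add ONE-Glo, wait 30 min, read luminescence.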
NPC1 promoter act: qHTS Assay for NPC1 Promoter Activators; 2.4% of 320,000 active; Huh7 NPC1 promoter luciferase reporter, 24 h; Potency, µM (doses to about 9.22 µM), hits mostly activators; AID 485313, 2010; further: nearly all actives have a fitted effect of over 60% in size
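Quantitative HTS used a cell-based reporter: Huh7 cells stably bearing the NPC1 promoter upstream of luciferase were treated with compounds for 24 h, and promoter activation was read as luminescence.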
Rab9 promoter act: qHTS Assay for Rab9 Promoter Activators; Huh7 Rab9 promoter-luciferase reporter, luminescence, 24 h; Potency, µM (doses to about 9.22 µM), actives largely listed as activators; 2.8% of 320,000 active; further: nearly all actives have a fitted effect of over 60% in size
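Huh7 cells stably carrying a Rab9 promoter-luciferase reporter, 1500 cells per well in OP-MEM I with 10% FBS, treated with compound 24 hours at 37C. Luciferase activity read by luminescence after 10 minutes with Amplite reagent.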
Hits are given with their value; 0 = inactive; ? = inconclusive; - = no result given; [ ] = dose if it differs, or a comment. Rows were chosen to be rich in hits. Some 9.4% of all compounds tested hit in one or more screens of this group. The call rests on the fitted dose curve; in most records, active means well fitted curve in the direction sought with a large enough effect; inconclusive means small, poorly fitted or top-dose-only effect, or another doubt; inactive means no such curve, though single readings can be large; an effect the other way counts as inactive or inconclusive.

SMILES	FLuc modulator	SMN2 splice up	ELG1 genotox	ELG1 DNA repair	NPC1 promoter act	Rab9 promoter act
CC(C)COc1ccc(C(=O)Nc2onc3c2CCCC3)cc1	0.34µM	0	-	-	-	-
O=C(/C=C/c1ccco1)N(Cc1cccc(F)c1)C1CCS(=O)(=O)C1 (configuration not stated)	0	-	0	0	0	0
O=C(CCS(=O)(=O)c1cccs1)Nc1ccc(C(=O)NCc2cccs2)cc1	0	0	0	16µM	0	0
CCn1nc(C)c2c(-c3ccccc3)cc(=O)n(C(C)C(=O)Nc3cccc(F)c3)c21 (configuration not stated)	0	-	-	-	-	-
Cc1oc2cc([N+](=O)[O-])c(O)c([N+](=O)[O-])c2c1C(=O)c1ccc(Cl)cc1	?	-	0	?	0	0
COc1ccccc1-n1c(=O)oc2ccc(Cl)cc2c1=O	13µM	-	0	0	?	0
COc1ccc(C(=O)Oc2ccc(/C=N/O)cc2)cc1	6µM	0	0	?	0	0
CC1=NN(c2ccccc2)C(=O)[C@@H]1N=Nc1ccc(S(N)(=O)=O)cc1	-	0[9.22 µM]	-	-	-	-
Cc1cc(C(=O)N/N=C/c2cccc(Cl)c2Cl)no1	10.7µM	0	20.6µM	?	?	?
O=C(Nc1ccccc1)N1CCCC2CCCCC21 (configuration not stated)	15.1µM	11.2µM	20.6µM	?	?	3.16µM
O=C(Nc1ccccc1)ON=C1CCCC1	23.9µM	20µM	?	?	0	?
O=C(CCl)N1N=C(c2cccs2)CC1c1ccco1 (configuration not stated)	0	-	0	23.1µM	0	0
CC(=O)Nc1c(C)nn(-c2ccccc2)c1N1CCC(C(=O)Nc2ccccc2F)CC1	0	-	-	-	-	-
COc1cc2c(cc1OC)-c1cc(NC3CC3)nc(=O)n1CC2	0	14µM	?	?	0	0
Cc1nc2ccc(S(=O)(=O)N(CC(=O)Nc3cccc(C)c3C)Cc3ccccc3)cc2s1	0	-	-	-	-	-
COc1ccccc1-c1noc(CCCC(=O)Nc2cc(C)ccc2C)n1	0	0	-	-	-	-
CCc1ccc(S(=O)(=O)NCCc2csc3nc(-c4ccccc4)nn23)s1	0	-	-	-	-	-
Cc1ccc(C(=O)Nc2nc(C)c(C(=O)N(C)C)s2)o1	?	-	?	?	0	?
O=C(Nc1ccc(-c2nc3ccccc3[nH]2)cc1)c1ccco1	4.26µM	6.31µM	1.84µM	?	0.708µM	2.24µM
Cc1cccc(NC(=S)N=Nc2c(O)n(CN3CCOCC3)c3ccccc23)c1C	0	0	0	?	0	0
C[C@H](NC(=O)OC(C)(C)C)c1nnc(SCc2ccc(Cl)cc2Cl)o1	0	0	-	-	-	-
COC(=O)CCCNC(=O)c1ccc2oc(CCCc3ccccc3)nc2c1	?	-	0	?	0	?
CCc1ccc(C(=O)Nc2cc3c(cc2Cl)OCCCO3)cc1	6µM	25µM	?	?	1.8µM	1.6µM
O=C(C1CCN(S(=O)(=O)Cc2ccccc2)CC1)N1CCN(c2ccccc2F)CC1	0	-	-	-	-	-
O=C(Nc1ccc(CN2CCOCC2)cc1)c1ccc(-c2cccc([N+](=O)[O-])c2)o1	?	-	0	13µM	0	0
SMILES	FLuc modulator	SMN2 splice up	ELG1 genotox	ELG1 DNA repair	NPC1 promoter act	Rab9 promoter act
Cc1ccc(/C=C/C(=O)Nc2nccs2)o1	8.5µM	11µM	?	?	2.8µM	1.8µM
O=C(Nc1ccc2nc(-c3ccccc3)[nH]c2c1)c1cccs1	5.4µM	0	?	?	0	?
CC(=O)Oc1cccc(NC(=O)c2ccc3c(c2)C(=O)N(CC(C)C)C3=O)c1	11µM	-	?	0	0	0
N#CCCn1cc(/C=N/O)c(-c2ccccc2)n1	0	0	0	23µM	0	?
O=C(O)c1ccc2c(c1)C(=O)N(c1ccc(OCc3ccccc3)cc1)C2=O	0	-	0	0	0	0
CC1=[N+](CC(=O)c2ccccc2)CCn2cccc21	0	-	?	?	?	3.5µM
O=C(O)c1cc(-c2cccc([N+](=O)[O-])c2)nc2ccccc12	19µM	-	0	0	0	0
CCOc1ccc(-n2c(/C=C/c3cccc(F)c3)nc3cc(OC)c(OC)cc3c2=O)cc1	0	-	-	-	-	-
CC(C)(C)OC(=O)NCCCCC1=CC2=CC(=O)C(C)(OC(=O)C3CCCC3)C(=O)C2=CO1 (configuration not stated)	-	0	-	-	-	-
COC(=O)Cc1csc(NC(=O)c2ccc3ncsc3c2)n1	24µM	-	0	?	0	?
CCn1ccc2cc(S(=O)(=O)N3CCCN(C(=O)Nc4ccccc4F)CC3)ccc21	0	-	-	-	-	-
CNC(=S)N1CCN(c2nc3ccccc3s2)CC1	17µM	-	0	?	?	?
CS(=O)(=O)N1CCN(c2ccc(C(=O)NC34CC5CC(CC(C5)C3)C4)cc2[N+](=O)[O-])CC1	0	?	0	0	0	0
Cc1ccc(-c2cc(N)n3nc(-c4ccc(C)cc4)cc3n2)cc1	0	0	0	0	0	0
COc1ccc2nc(N/C(N)=N/C(=S)Nc3cccc(C)c3)nc(C)c2c1	?	0	0	?	0	0
Cc1cc(N)n2nc(-c3ccccc3)cc2n1	1.07µM	7.94µM	9.2µM	?	?	0.501µM
Cc1cccc(/N=C/c2nc(-c3ccccc3Br)oc2O)n1	7.6µM	0	0	0	0	0
COc1cc2c(=O)c(-c3ccc(O)cc3)coc2cc1OC1OC(CO)C(O)C(O)C1O (configuration not stated)	?	?	0	?	0	0
CC(=O)c1c(C)nc2ccc(Br)cc2c1C(=O)O	0	0	0	0	0	0
CCN1CCN(C(c2ccc(F)cc2)c2c(O)cc(C)n(CCOC)c2=O)CC1 (configuration not stated)	0	-	-	-	-	-
CCOc1ccc2nc(NC(=O)CSc3nc4c(c(=O)n(C)c(=O)n4C)n3C(C)C)sc2c1	0	0	0	9.2µM	0	0
